The values that follow come from PubChem BioAssay (NCATS).

Where “and” joins values, the source holds several entries; their conditions need not be identical. Identical values can stand only once. Results filed as inconclusive are left out. Unmarked numbers belong to inactive results. Calls of active or inactive are those of the source. The call rests on the fitted dose curve; in most records, active means well fitted inhibition curve with a large enough effect; inconclusive means small, poorly fitted or top-dose-only effect; inactive means flat fitted curve, though single readings scatter.

For one experiment, the system named is JCK. Put plainly: qHTS profiling for inhibitors of Plasmodium falciparum proliferation (AID 504749). Further: potency means the concentration at half of the fitted maximal effect. As to conditions: P. falciparum in erythrocytes, SYBR Green DNA, 72 h; series mostly up to 28.7 µM. The method in brief:
(§1)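 In a 72 h erythrocytic culture (37 C, humidified, 5% CO2) at 2.5% hematocrit and 0.3% starting parasitemia, compounds were tested; SYBR Green I in detergent lysis buffer stained parasite DNA overnight.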

The test system of another experiment is N140. Described as above. As to conditions: P. falciparum in erythrocytes, SYBR Green DNA, 72 h; series mostly up to 28.7 µM. The method in brief:
as §1

The subject of the next experiment is P94_40. The description is as above. As to conditions: P. falciparum in erythrocytes, SYBR Green DNA, 72 h; series mostly up to 28.7 µM. The method in brief:
as §1

The subject of another experiment is PAD. The description is as above. As to conditions: P. falciparum in erythrocytes, SYBR Green DNA, 72 h; series mostly up to 28.7 µM. The method in brief: as §1
Another experiment deals with PC15. The experiment is described as above. As to conditions: P. falciparum in erythrocytes, SYBR Green DNA, 72 h; series mostly up to 28.7 µM. The gist of the method: as §1
Another experiment deals with PC26. The experiment is described as above. As to conditions: P. falciparum in erythrocytes, SYBR Green DNA, 72 h; series mostly up to 28.7 µM. The method in brief:
as §1

The subject of another experiment is PC49. Described as above. As to conditions: P. falciparum in erythrocytes, SYBR Green DNA, 72 h; series mostly up to 28.7 µM. The gist of the method:
as §1

Another experiment has as its system SC27B. The description is as above. As to conditions: P. falciparum in erythrocytes, SYBR Green DNA, 72 h; series mostly up to 28.7 µM. The method in brief: as §1
Another experiment has as its system TAB113. The description is as above. As to conditions: P. falciparum in erythrocytes, SYBR Green DNA, 72 h; series mostly up to 28.7 µM. The method in brief:
as §1

The next experiment concerns TAB165. The description is as above. As to conditions: P. falciparum in erythrocytes, SYBR Green DNA, 72 h; series mostly up to 28.7 µM. The method in brief: as §1
In experiment [1] the test system is CRL-7250. In words: Cytotoxic Profiling of Annotated Libraries Using Quantitative High-Throughput Screening (AID 1296008). Further: potency means the concentration at half of the fitted maximal effect. On max response: on the % scale 0 is the no-effect control and ±100 the full control effect. As to conditions: Five cell lines viability, CellTiter-Glo ATP luminescence, 48-72 h; max response: stronger effect = lower value. The gist of the method:
(§2)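 Cytotoxicity was measured as CellTiter-Glo ATP luminescence, read after 10 min at room temperature. Compound treatment of the cells lasted 48 or 72 hr at 37 degrees Celsius in a qHTS format.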

In a further experiment the test system is HaCat. The description is as above. As to conditions: Five cell lines viability, CellTiter-Glo ATP luminescence, 48-72 h; max response: stronger effect = lower value. The gist of the method: as §2
Another experiment deals with KB-3-1. Described as above. As to conditions: Five cell lines viability, CellTiter-Glo ATP luminescence, 48-72 h; max response: stronger effect = lower value. The method in brief: as §2
For a further experiment, the system named is NIH3T3. Described as above. As to conditions: Five cell lines viability, CellTiter-Glo ATP luminescence, 48-72 h; max response: stronger effect = lower value. The method in brief:
as §2
Background: ATP-based viability assays read luminescence as a measure of living cells.

Experiment [2] relates to CRL-7250. In words: qHTS assay to identify novel small-molecules to repurpose for Merkel cell carcinoma treatment (AID 1296009). As to conditions: MCC and control cell lines, CellTiter-Glo viability, 72 h; series mostly up to 44.8 µM. The gist of the method: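 Cell viability measured by CellTiter-Glo following 72 hr compound treatment at 37 degree celsius, with NPC and MIPE libraries tested in 8- and 11-point concentration series.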
(In general: In qHTS, concentration-response curves come from the screen itself.)

For another experiment, the system named is ICS. In words: qHTS profiling for inhibitors of Plasmodium falciparum proliferation (AID 504749). Further: potency means the concentration at half of the fitted maximal effect. As to conditions: P. falciparum in erythrocytes, SYBR Green DNA, 72 h; series mostly up to 28.7 µM. The method in brief:
as §1

In the next experiment the test system is P93_24. Described as above. As to conditions: P. falciparum in erythrocytes, SYBR Green DNA, 72 h; series mostly up to 28.7 µM. The method in brief:
as §1

In the next experiment the test system is TAB109. The description is as above. As to conditions: P. falciparum in erythrocytes, SYBR Green DNA, 72 h; series mostly up to 28.7 µM. The method in brief: as §1
Another experiment relates to W2. Described as above. As to conditions: P. falciparum in erythrocytes, SYBR Green DNA, 72 h; series mostly up to 28.7 µM. The gist of the method:
as §1

In the next experiment the test system is HEK293. In words: Cytotoxic Profiling of Annotated Libraries Using Quantitative High-Throughput Screening (AID 1296008). Further: potency means the concentration at half of the fitted maximal effect. On max response: on the % scale 0 is the no-effect control and ±100 the full control effect. As to conditions: Five cell lines viability, CellTiter-Glo ATP luminescence, 48-72 h; max response: stronger effect = lower value. The method in brief: as §2
Further: nearly all actives have a fitted effect of over 60% in size.

Turning to `C#CCOC(C(=O)OCCN(C)C)(c1ccccc1)c1ccccc1`, the Potency result with JCK, in the experiment on N140, in the experiment on P94_40, in the experiment on PAD, in the experiment with PC15 and in the experiment on PC26 was “inactive” in each case. In addition, the Potency result with PC49, with SC27B, with TAB113 and with TAB165 was “inactive” each time. Also, the max response was -6.32% in the experiment with CRL-7250 [1] and -0.159% in the experiment with KB-3-1. In addition, the result with HaCat and in the experiment with NIH3T3 was inactive.
With `O=C(O)P(=O)(O)O`, in the experiment on KB-3-1, the max response was -7.16%. Further, the compound was classed as inactive with CRL-7250 [2].
As for `C=C1C[C@@H]2[C@H](CC[C@]3(C)C(=O)CC[C@@H]23)[C@@]2(C)C=CC(=O)C=C12`, the max response in the experiment on KB-3-1 was -16.4%.
Take `CCOC(=O)C1(c2ccccc2)CCN(CCC(C#N)(c2ccccc2)c2ccccc2)CC1`: the Potency with ICS is 2.24 µM (active); in the experiment with N140, 3.55 µM (active); with P93_24 it was 3.55 µM (active); with P94_40, 3.16 µM (active); in the experiment with PAD, 2.51 µM (active); in the experiment with PC15 it was 12.6 µM (active). For the same compound, the Potency in the experiment with PC26 was 6.75 µM (active); in the experiment with SC27B, 2.82 µM (active); with TAB109 it was 3.16 µM (active); with TAB113, 2.24 µM (active); with TAB165 it was 2.51 µM (active); in the experiment on W2 it was 4.78 µM (active). Also, the max response with HaCat is -18.2%; with KB-3-1, -29%; with NIH3T3 it was -8.7%.
As to `CO[C@]12CC[C@@]3(C[C@@H]1[C@](C)(O)C(C)(C)C)[C@@H]1Cc4ccc(O)c5c4[C@@]3(CCN1CC1CC1)[C@H]2O5`, in the experiment on HEK293, the Potency was 21.5 µM (active).
In the case of `CN1C[C@H](CNC(=O)OCc2ccccc2)C[C@@H]2c3cccc4c3c(cn4C)C[C@H]21`, the Potency is 7.08 µM (active) in the experiment with ICS; 12.6 µM (active) in the experiment on N140; 5.01 µM (active) in the experiment with P93_24; 6.31 µM (active) with P94_40; 13.5 µM (active) in the experiment on PC26; 5.62 µM (active) in the experiment on TAB109. For the same compound, the Potency with TAB113 is 12.6 µM (active); in the experiment with TAB165, 10 µM (active); with W2 it was 4.78 µM (active). The Potency result with JCK and in the experiment on PC49 was “inactive” each time. For the same compound, the max response was -40.8% in the experiment on HaCat and -8.28% in the experiment on KB-3-1.
With `Clc1ccc(CCC(Cn2ccnc2)Sc2c(Cl)cccc2Cl)cc1` (stereo unspecified), the max response with CRL-7250 [1] is -0.661%; with KB-3-1, 1.06%; in the experiment on NIH3T3, -8.13% and -9.95%.
On to `Oc1cc(Cl)ccc1Oc1ccc(Cl)cc1Cl`, for which the Potency with ICS is 1.58 µM (active); in the experiment with JCK it was 11.2 µM (active); in the experiment with N140 it was 3.16 µM (active); in the experiment on P93_24, 6.31 µM (active); in the experiment on P94_40, 4.47 µM (active); in the experiment with PAD it was 5.01 µM (active). Besides, the Potency is 7.08 µM (active) in the experiment on PC15; 7.57 µM (active) with PC26; 12.6 µM (active) with PC49; 4.47 µM (active) in the experiment on SC27B; 10 µM (active) with TAB109; 4.47 µM (active) in the experiment on TAB113. Moreover, the Potency in the experiment on TAB165 was 3.55 µM (active); with W2, 3.38 µM (active); with CRL-7250 [1], 39.4 µM (active). The max response with KB-3-1 is 3.49%.
As for `C[C@]12C/C(=C/O)C(=O)C[C@@H]1CC[C@@H]1[C@@H]2CC[C@@]2(C)[C@H]1CC[C@]2(C)O`, the Potency result in the experiment with JCK, in the experiment on N140, in the experiment with P93_24, in the experiment with P94_40, in the experiment with PC15 and in the experiment on PC26 was “inactive” throughout. For the same compound, the Potency result in the experiment on PC49, in the experiment with SC27B, in the experiment with TAB109, in the experiment on TAB113 and in the experiment on TAB165 was “inactive” throughout. Also, the max response with HEK293 was -8.16%; in the experiment on KB-3-1, -12.7%; in the experiment on NIH3T3, 1.95%. Further, the result in the experiment on HaCat was inactive.
With `CC(=O)OCC(CCn1cnc2cnc(N)nc21)COC(C)=O`, the outcome with CRL-7250 [2] was inactive.
Take `c1ccc(C2CC2)c(OCC2=NCCN2)c1`: the Potency entry in the experiment on ICS, in the experiment with JCK, in the experiment with N140, with P93_24, with P94_40 and in the experiment on PAD was “inactive” throughout. Moreover, the Potency entry in the experiment on PC15, in the experiment on PC26, in the experiment with PC49, in the experiment on SC27B, in the experiment on TAB109 and in the experiment on TAB113 was “inactive” throughout. Besides, the Potency entry with TAB165 was “inactive”. In addition, the Potency in the experiment on W2 was 13.5 µM (active). For the same compound, the values for the max response in the experiment with HEK293, in the experiment on KB-3-1 and in the experiment on NIH3T3 were -2.25%, 1.77% and -5.7%, respectively. Besides, the compound was classed as inactive with HaCat.
For `Cc1ccc(-c2cc(C(F)(F)F)nn2-c2ccc(S(N)(=O)=O)cc2)cc1`, in the experiment with CRL-7250 [2], the outcome was inactive.
Regarding `COc1ccc2c(c1OC)CN1CCc3cc4c(cc3C1C2)OCO4` (stereo unspecified), the max response in the experiment with HaCat was 1.37%; in the experiment with KB-3-1, -7.53% and -10%; with NIH3T3 it was -8.93%. The call with HaCat was inactive.
As to `c1ccc2c(c1)OCC(C1=NCCN1)O2` (stereo unspecified), the Potency entry in the experiment on JCK, with N140, with P93_24, in the experiment with P94_40, in the experiment with PAD and in the experiment with PC15 was “inactive” each time. For the same compound, the Potency entry with PC26, with SC27B, in the experiment on TAB109, with TAB113 and with TAB165 was “inactive” throughout. In addition, the Potency in the experiment on CRL-7250 [1] is 23.7 µM (active); with NIH3T3, 15 µM (active). In addition, in the experiment with KB-3-1, the max response was 29.1%.
Take `CN1CCN(C2=Nc3ccccc3Oc3ccc(Cl)cc32)CC1`: the call with CRL-7250 [2] was inactive.
As for `O=C1NCN(c2ccccc2)C12CCN(CC1COc3ccccc3O1)CC2` (stereo unspecified), the Potency in the experiment with ICS is 8.91 µM (active). The Potency result in the experiment with JCK, in the experiment with N140, in the experiment with P93_24, in the experiment on P94_40, in the experiment on PC15 and in the experiment on PC26 was “inactive” in each case. For the same compound, the Potency entry with PC49, with SC27B, with TAB109, in the experiment on TAB113 and in the experiment on TAB165 was “inactive” each time. The max response was -15.4% in the experiment with CRL-7250 [1], 4.17% in the experiment with HaCat, -9.57% in the experiment with KB-3-1 and -1.57% in the experiment with NIH3T3.
In the case of `CCC(COC(=O)c1cc(OC)c(OC)c(OC)c1)(c1ccccc1)N(C)C` (stereo unspecified), the Potency result with ICS, with JCK, in the experiment on N140, with P93_24, in the experiment with PAD and in the experiment on PC15 was “inactive” throughout. The Potency entry with PC26, in the experiment on PC49, in the experiment with SC27B, with TAB109 and with TAB113 was “inactive” throughout. The Potency in the experiment on W2 was 6.75 µM (active). Also, the max response in the experiment on CRL-7250 [1] was -3.97%; in the experiment with KB-3-1, 3.84%. The result with HaCat and in the experiment with NIH3T3 was inactive.
